NOD2-RIPK2 inh = NOD2-RIPK2 binding disruptors in cells, primary screen, fluorescence, CHO cells, BLA complementation. Receptor-interacting serine/threonine-protein kinase 2 (Homo sapiens), O43353. CCF4 ratio. inhibition, % at 4.98 µM. hit rate 0.38% among 360,000. AID 624267, 2012; in the data active means inhibition above about 21%
TLR9-MyD88 inh = inhibitors of TLR9-MyD88 association in cells, primary screen, cell-based, CHO, BLA complementation, fluorescence; CCF4 FRET ratio; hit rate 0.21% among 340,000; AID 504734, 2011; inhibition, % at 4.98 µM; Toll-like receptor 9 (Homo sapiens) + Myeloid differentiation primary response protein …;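 active means inhibition above the mean over all tested compounds plus 3 SD, cut at about 21% in these data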
ABHD5-PLIN5 inh = ABHD5-PLIN5 interaction inhibitors, primary screen, cell lysate, split luciferase complementation, luminescence; Perilipin-5 (Homo sapiens) + 1-acylglycerol-3-phosphate O-acyltransferase ABHD5 (Homo …; Split G. princeps luciferase complementation, 4 h; inhibition, % at 4 µM; hit rate 0.78% among 360,000; AID 602281, 2012;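 active means inhibition above the mean inhibition across every tested compound plus 3 SD, cut at about 22% in these data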
B2AR ag = beta2AR agonists driving receptor internalization, primary screen, cell-based, FAP fluorogen, flow cytometry. Beta-2 adrenergic receptor (Homo sapiens), P07550. Am2.2-beta2AR cells. response, % (test concentration not listed). hit rate 0.43% among 340,000. AID 504454, 2011;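 active means response above a set limit, near 3 SD of response in nonfluorescent compounds, cut at about 42% in these data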
Target sequence (P07550 whole entry, looked up): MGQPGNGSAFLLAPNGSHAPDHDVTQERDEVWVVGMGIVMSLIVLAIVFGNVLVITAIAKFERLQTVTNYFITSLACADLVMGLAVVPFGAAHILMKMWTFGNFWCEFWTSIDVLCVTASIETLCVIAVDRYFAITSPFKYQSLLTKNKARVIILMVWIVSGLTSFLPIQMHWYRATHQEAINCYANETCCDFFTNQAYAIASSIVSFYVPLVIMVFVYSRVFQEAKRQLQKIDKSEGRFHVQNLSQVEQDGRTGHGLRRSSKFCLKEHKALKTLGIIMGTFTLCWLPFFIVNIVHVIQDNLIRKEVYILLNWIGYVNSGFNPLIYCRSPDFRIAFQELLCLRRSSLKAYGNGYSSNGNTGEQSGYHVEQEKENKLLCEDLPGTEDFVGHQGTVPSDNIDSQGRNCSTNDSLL
TLR4 MyD88 comp = inhibitors of TLR4-MyD88 association in cells, primary screen, cell-based, HeLa CL3-4, BLA complementation, FRET ratio. Toll-like receptor 4 (Homo sapiens) + Myeloid differentiation primary response protein …. HeLa CL3-4 TLR4/MyD88 BLA complementation. inhibition, % at 8.4 µM. hit rate 0.18% among 200,000. AID 861, 2007; in the data active means inhibition above about 25%
Exocytosis inh = LAMP-1 surface exposure blockers, TALL-104 cells – cell-based, flow cytometry, MLPCN library, primary screen; TALL-104 LAMP-1 surface exposure; cells stimulated with thapsigargin and PMA; inhibition, % at 10 µM; hit rate 0.66% among 360,000;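 active means inhibition above about 55%, limit read from the data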
Numbers stand for hits; . = inactive; / = no result given. Only some compounds are listed: those with a hit (about 2% of all), similar ones and a draw of the others.

SMILES	NOD2-RIPK2 inh	TLR9-MyD88 inh	ABHD5-PLIN5 inh	B2AR ag	TLR4 MyD88 comp	Exocytosis inh
O=C(N/N=C/c1cccc([N+](=O)[O-])c1)c1cc[n+](CCO)cc1	.	.	.	46	/	.
COc1cc2c(OC(C)=O)c3c(c(-c4ccc5c(c4)OCO5)c2cc1OC)C(=O)OC3	.	.	.	59	.	.
CCCS(=O)(=O)NC(=O)C1(C)CCCN(C(=O)c2cccc(C)c2C)C1 (configuration not stated)	.	/	.	/	/	.
COc1cccc(CNC(=O)[C@@H]2CCCN2C(=O)[C@H]2CCCCN2C(=O)c2cccc(OC)c2)c1	.	/	.	/	/	.
COCC(=O)N(C)CC1CCCN(CCc2ccccc2OC)C1 (configuration not stated)	.	.	.	.	/	.
COc1cc2c(cc1OC)CN(CCC(C)c1ccc(Cl)cc1)CC2 (configuration not stated)	.	.	.	.	/	64.9
C=C(C(=O)c1ccccc1)C(C)C(=C)C(=O)c1ccccc1	.	.	22	.	.	.
COc1ccc(C(=O)C(CCCCC(CN(C)C)C(=O)c2ccc(OC)cc2)CN(C)C)cc1 (configuration not stated)	.	.	.	.	.	.
Cc1cc(C(=O)c2ccc3ccccc3c2)c(C)o1	.	/	.	.	/	73.2
COC(=O)/C=C1\OC(C2CC2)c2ccccc21 (configuration not stated)	.	/	.	/	/	.
Cc1cc(O)c(C(C)C)cc1C1(c2cc(C(C)C)c(O)cc2C)OC(=O)c2ccccc21	.	.	.	.	/	88
Cc1ccc(C)c(S(=O)(=O)N2CCN(C(=O)/C=C/c3ccco3)CC2)c1	.	.	43.5	.	/	.
CCOc1ccccc1/C=C/C(=O)N1CCN(C(=O)c2ccco2)CC1	.	.	.	84.2	/	.
CCOC(=O)C1CCN(C(=O)COC(=O)c2ccccc2OCC)CC1	.	.	.	.	/	.
O=C(O)c1cccc(Nc2ccc([N+](=O)[O-])c3nonc23)c1	.	.	.	.	/	.
COc1cc(C=C2CN(C)C(=O)C2=O)ccc1O	.	.	.	/	/	.
O=C1ON=C(c2cccc([N+](=O)[O-])c2)/C1=C/c1ccc(O)cc1	.	.	.	53	.	.
CCC(C)[C@@H](NC(=O)OC(C)(C)C)c1nnc(S(=O)(=O)Cc2cccc(C)c2)o1 (some centres not stated)	23.7	.	73.2	.	.	80.6
Cc1cc(C)c(C(=O)/C=C/c2ccc(C(C)C)cc2)c(=O)[nH]1	.	.	37	.	.	.
NC(=S)N=Nc1c(O)n(CCCl)c2ccc(Cl)cc12	.	.	.	.	.	57.1
CC(C)(C)OC(=O)N[C@@H](Cc1ccccc1)c1nnc(S(=O)(=O)Cc2ccccc2)o1	/	/	/	/	.	/
CC1CC(=O)Nc2ccccc2N1C(=O)COc1ccccc1C(N)=O (configuration not stated)	.	.	.	/	/	.
Cc1ccc(Cc2c(-c3ccco3)nc3ccc(Br)cn23)cc1	.	/	58.1	/	/	.
O=C(NC1CCCCC1)c1ccc(-c2ccccc2F)o1	.	.	23	.	/	.
COc1cc(C=C2Cc3ccccc3C2=O)cc(OC)c1OC	.	/	22.3	/	/	.
SMILES	NOD2-RIPK2 inh	TLR9-MyD88 inh	ABHD5-PLIN5 inh	B2AR ag	TLR4 MyD88 comp	Exocytosis inh
Cc1cc(/C=C\c2ccc3cc(N(C)C)ccc3[n+]2C)c(C)n1-c1ccccc1	.	.	26.1	/	/	.
COc1cc(O)cc(O)c1C(=O)/C=C/c1ccccc1	.	.	.	.	.	.
COc1cccc(-c2cnc3c(NC(C)=O)cc(-c4cccc(C(=O)NCCN(C)C)c4)cn23)c1	.	/	.	/	/	.
COc1ccc(Br)cc1/C=C/C(=O)Nc1ccc2ccccc2c1	.	.	.	.	.	.
C[C@H](O)[C@@H]1C(=O)N2CCc3c([nH]c4ccccc34)[C@@H]2C[C@@H]1N(C)C(=O)c1ccco1	.	/	.	/	/	.
CN(C(=S)NC(=O)C1CCCC1)c1ccccc1	.	.	.	/	/	.
COCCNC(=O)Nc1ccc2nc(-c3cccs3)c(-c3cccs3)nc2c1	.	.	.	.	.	.
COc1cccc(/C=N/NC(=O)c2[nH]nc3c2CCc2ccccc2-3)c1	.	/	.	.	/	81.2
CC1(C)OC1COc1c2ccoc2cc2oc(=O)ccc12 (configuration not stated)	.	.	.	.	.	80
C(C#CCCCCCCCCC[n+]1ccccc1)#CCCCCCCCCC[n+]1ccccc1	.	.	33	.	/	.
COc1ccc(Cc2c(-c3ccco3)nc3ccc(Cl)cn23)c(C)c1	.	/	26.8	/	/	.
Cc1nnnn1/C(=C\c1ccccc1)C(=O)OCC(=O)NC(C)(C)C	.	.	.	.	.	.
O=C(CCNc1ccc(Br)cc1)c1cccc([N+](=O)[O-])c1	.	.	.	.	.	86
O=C(c1cc2ccccc2oc1=O)N1CCN(S(=O)(=O)c2ccccc2)CC1	.	.	.	.	/	.
COC(=O)[C@@]12C[C@@H](CC(=O)NCc3ccc(OC)c(OC)c3)C(=O)N(Cc3ccco3)C1=CCC(C)(C)C2	.	/	.	/	/	.
O=C1N[C@@H](Cc2ccccc2)COC(=O)[C@H](Cc2ccc(F)cc2)CC/C=C/C[C@@H]1CC(=O)N(CCO)Cc1ccccc1	.	.	.	.	/	58
COc1ccc(/C=N/Nc2cc(C)nc3ccccc23)cc1	.	.	.	.	/	60
COc1ccc(/C=C/C(=O)c2oc3ccc(F)cc3c2C)cc1	.	.	.	.	.	.
CCn1c(N2CCN(C(c3ccccc3)c3ccccc3)CC2)nc2c1c(=O)[nH]c(=O)n2C	.	.	.	.	/	.
C=CCSc1nnc(NC(=O)c2nc(SCC)ncc2Cl)s1	.	.	.	.	.	.
CC1=C(C(=O)N(C)C)CC(CC(=O)NCCCN(C)C)C(=O)N1CCCN1CCCC1=O (configuration not stated)	.	/	.	/	/	.

Source: PubChem (several laboratories)
